Screening data as filed in PubChem BioAssay.
pS6 MEF inh: mTORC1 pathway inhibition measured by phospho-rpS6; Potency, µM (highest dose often 38.3 µM), for inactives: at the highest dose activity change, negative = inhibition, hits mostly inhibitors; 44,000 compounds, 0.78% hits; Tsc2-/- p53-/- MEF, phospho-rpS6 immunofluorescence/PI, 24 h;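 also: potency is read from the fitted curve at half-maximal effect; plate controls were DMSO for no effect and rapamycin for full effect; nearly all actives have a fitted effect of over 50% in size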
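Readout is phospho-S6 Alexa 488 signal normalized to PI per well, reported as % active cells with thresholds set from rapamycin (7.5 nM) and DMSO controls. Cells: Tsc2-/-, p53-/- MEFs, 24 hrs compound at 37 C; PI cell number serves as viability.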
HTT promoter inh: inhibits huntingtin promoter activity | Potency, µM (doses to about 57.5 µM), inactives show top-dose activity change, negative = inhibition, most hits filed as inhibitors | 48,000 compounds, 0.93% hits | HEK293 HTT promoter firefly luciferase reporter, 24 h; also: potency is read from the fitted curve at half-maximal effect; nearly all actives have a fitted effect of over 50% in size
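HEK293 cells carrying firefly luciferase reporters were seeded at 2,500 per well in Opti-MEM and cultured for 24 h. They were then treated with compounds at up to 57.5 uM final for 24 h at 37 degrees C before Dual-Glo luminescence readout.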
PMP22 txn: PMP22 gene transcription modulation; S16 Pmp22-F2sN Schwann cells, FLuc/NLuc coincidence luminescence, 24 h; Potency, µM (highest dose often 57.5 µM), without a hit: at the top dose activity change, negative = inhibition, usual class: inhibitors; 43,000 compounds, 2% hits; AID 1508649; active = clear falling dose curves in both reporters; inconclusive = both reporters move, but less clearly or upward; inactive = either reporter flat; the % is the NLuc reporter signal; also: potency is read from the fitted curve at half-maximal effect; % is scaled to controls: 0 for no effect and ±100 for the full control effect
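Rat S16 Pmp22-F2sN cells, 500-1,000/well in phenol red-free DMEM + 10% FBS, compound-treated 24 h (37C, 5% CO2). Luminescence: FLuc read, Stop&Glo added, NLuc read.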
HTT-AS act: HTT-AS promoter activation; HEK293 HTT-AS promoter firefly luciferase reporter, 24 h; response scale: percent change from vehicle, -100% = no light; Potency, µM (series often up to 57.5 µM), for inactives: top-dose activity change, positive = activation, hits mostly activators; 48,000 compounds, 0.24% hits; AID 1508624; also: potency is read from the fitted curve at half-maximal effect; nearly all actives have a fitted effect of over 55% in size
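Firefly luciferase readout (Dual-Glo, 10 min RT) after 24 h, 37 °C compound exposure (final up to 57.5 uM) of HEK293 reporter cells cultured 24 h beforehand; PTC124 at 50 uM final as control inhibitor; activity scaled vehicle 0%, zero RLU -100%.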
S16 F2sN tox: cytotoxicity in S16 Pmp22-F2sN Schwann cells. S16 Pmp22-F2sN Schwann cells viability, CellTiter-Glo, 24 h. Potency, µM (series often up to 57.5 µM), inactives show at the top dose activity change, negative = cytotoxicity, most hits filed as cytotoxic. 43,000 compounds, 0.48% hits; also: potency is read from the fitted curve at half-maximal effect; % is scaled to controls: 0 for no effect and ±100 for the full control effect; nearly all actives have a fitted effect of over 65% in size
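Viability was measured by CellTiter-Glo luminescence (15 min, room temperature). This followed 24 h at 37 °C of compound exposure (23 nL pin transfer) in S16 Pmp22-F2sN Schwann cells, 500-1,000 per well.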
NLuc sat counter: counter-screen for PMP22 expression modulators: NanoLuc inhibition, saturating substrate; Potency, µM (top dose mostly 57.5 µM), for inactives: at the top dose activity change, negative = inhibition, usual class: inhibitors; 690 compounds, 4% hits; shares compounds with PMP22 txn; Secreted NLuc enzyme (filtered S16 cell medium), Nano-Glo luminescence; AID 1508638; also: potency is read from the fitted curve at half-maximal effect; % is scaled to controls: 0 for no effect and ±100 for the full control effect
NLuc Km ctr: NanoLuc inhibition at Km substrate, PMP22 artifact check | 690 compounds, 5% hits | shares compounds with PMP22 txn | Potency, µM (highest dose often 57.5 µM), for inactives: at the highest dose activity change, negative = inhibition, actives largely listed as inhibitors | secreted NLuc enzyme, coelenterazine luminescence, Km conditions; also: potency is read from the fitted curve at half-maximal effect; % is scaled to controls: 0 for no effect and ±100 for the full control effect
FLuc ctr PMP22: inhibits firefly luciferase, PMP22 counter-screen. shares compounds with PMP22 txn. purified P. pyralis FLuc, luminescence, 10 min. Potency, µM (titrated, usually from 57.5 µM), inactives show at the highest dose activity, negative = inhibition, hits mostly inhibitors. AID 1508640. 690 tested, under 10 active; also: % of control where 0% means no effect
Target sequence (P08659 whole entry, looked up): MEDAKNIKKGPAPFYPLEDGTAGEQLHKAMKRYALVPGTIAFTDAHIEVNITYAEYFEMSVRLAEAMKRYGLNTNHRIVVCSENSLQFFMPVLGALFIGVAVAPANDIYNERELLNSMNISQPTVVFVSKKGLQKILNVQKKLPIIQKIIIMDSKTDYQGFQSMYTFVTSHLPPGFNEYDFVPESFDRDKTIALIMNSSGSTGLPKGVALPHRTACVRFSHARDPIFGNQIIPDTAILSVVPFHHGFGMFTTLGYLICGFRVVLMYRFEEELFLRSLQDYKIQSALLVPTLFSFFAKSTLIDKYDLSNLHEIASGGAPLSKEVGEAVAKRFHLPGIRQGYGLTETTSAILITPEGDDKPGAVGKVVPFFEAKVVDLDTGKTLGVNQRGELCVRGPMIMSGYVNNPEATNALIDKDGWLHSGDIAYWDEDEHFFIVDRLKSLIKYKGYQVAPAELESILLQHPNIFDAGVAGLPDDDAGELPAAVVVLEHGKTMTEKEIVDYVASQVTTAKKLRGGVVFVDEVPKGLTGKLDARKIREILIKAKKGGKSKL
S16 F2sN tox cnf: S16 Schwann cell cytotoxicity, confirmatory. shares compounds with PMP22 txn. S16 Schwann cells viability, CellTiter-Glo ATP luminescence, 24 h. Potency, µM (doses to about 57.5 µM), for inactives: top-dose activity change, negative = viability loss, usual class: cytotoxic. 690 compounds, 7% hits; also: potency is read from the fitted curve at half-maximal effect; % is scaled to controls: 0 for no effect and ±100 for the full control effect
PMP22 txn cnf: PMP22 transcription modulation, confirmatory; S16 Schwann cells Pmp22-F2sN, dual luciferase, 24 h; Potency, µM (titrated, usually from 57.5 µM), for inactives: at the top dose activity change, negative = inhibition, hits mostly inhibitors; AID 1508646; 690 compounds, 22% hits; shares compounds with PMP22 txn; active = clear falling dose curves in both reporters; inconclusive = both reporters move, but less clearly or upward; inactive = either reporter flat; the % is the FLuc reporter signal; also: potency is read from the fitted curve at half-maximal effect
Active calls of the source: *; ? = inconclusive; / = no result shown; [ ] = dose if it differs, or a comment. In the library only some 3.6% were active in any assay of this set; here they are far more common. Unless noted, calls follow the shape of the dose curve; as a rule, active = well fitted curve in the direction sought with a large enough effect; inconclusive = small, poorly fitted or top-dose-only effect, or another doubt; inactive = no such curve, though single readings can be large; an effect the other way counts as inactive or inconclusive.

SMILES	pS6 MEF inh	HTT promoter inh	PMP22 txn	HTT-AS act	S16 F2sN tox	NLuc sat counter	NLuc Km ctr	FLuc ctr PMP22	S16 F2sN tox cnf	PMP22 txn cnf
CCCN1CCN(CCCNC(=O)Cn2c(-c3cccs3)cc3cc(Cl)ccc32)CC1	0%	?	11µM*	-27%	?	1%	-3%	2%	?	?
COc1cc(NC(=O)CCS(=O)(=O)c2nc(-c3cccs3)cc(C(F)(F)F)n2)cc(OC)c1OC	?	?	?	-37%	?	/	/	/	/	/
COc1cccc(NC(=O)N(Cc2c[nH]c3ccccc23)C2CCCCCC2)c1	-12%	-3%	20µM*	-13%	-26%	15µM*	?	1%	14%	?
COc1ccc(N2CCN(CCCNC(=O)c3ccc4nc(Cc5ccccc5)oc4c3)CC2)cc1	-4%	?	19µM*	-26%	?	?	?	-2%	?	?
O=[N+]([O-])c1cn2c(n1)OC[C@@H](OCc1ccc(OC(F)(F)F)cc1)C2	/	-9%	/	-13%	/	/	/	/	/	/
CC1=Nc2cc(C(=O)NCCc3ccc(Cl)cc3)ccc2Sc2c(C)ccc(C)c21	-11%	?	7.8µM*	-42%	-7%	-5%	4%	2%	?	?
Cc1c(Cl)cccc1NC(=O)Cn1c(=O)n(Cc2ccco2)c(=O)c2sc3ccccc3c21	-10%	-5%	13µM*	-7%	1%	-3%	9%	3%	-38%	15µM*
CCOC(=O)c1ccc(N2C(=O)c3n[nH]c(-c4cccs4)c3C2c2ccc(O)c(OC)c2)cc1 (stereo not drawn)	?	?	16µM*	-65%	?	?	?	-9%	-19%	?
CCOC(=O)c1cc2c(=O)n3ccccc3nc2n(C)c1=NC(=O)c1c(-c2c(F)cccc2Cl)noc1C	-12%	-8%	2.1µM*	7%	0%	?	-17%	5%	12%	-17%
COc1ccccc1Nc1nn2c(=O)c3ccc(C(=O)NCCC4=CCCCC4)cc3nc2s1	?	10µM*	3µM*	-88%	?	?	?	?	6.9µM*	5.8µM*
CC1(C)CC(=O)c2c(C(F)(F)F)nn(-c3ccc(C(N)=O)c(NC4CCC(OC(=O)CN)CC4)c3)c2C1 (stereo not drawn)	/	?	/	-61%	/	/	/	/	/	/
CCCCN(c1ccccc1)S(=O)(=O)c1ccc2c(c1)CC(C)N2C(=O)C1CC1 (stereo not drawn)	-17%	?	?	-38%	3%	/	/	/	/	/
COCCN1Cc2cccc(C(=O)Nc3ccc(C)c(F)c3)c2C1=O	1%	-25%	-8%	-12%	-7%	/	/	/	/	/
O=c1[nH]c(-c2ccc(C(F)(F)F)cc2)nc2c1CSCC2	/	-1%	/	-5%	/	/	/	/	/	/
CC(C)(C)c1ccc(OCC(=O)NCC2(N3CCOCC3)CCCCC2)cc1	?	?	?	-45%	?	/	/	/	/	/
O=C(NCCCN1CCN(c2ccccc2)CC1)c1ccc2nc(CCc3ccccc3)oc2c1	0%	?	19µM*	-22%	?	-15%	-6%	-6%	-26%	?
CCc1nn(CC(=O)N2CCN(c3cccc(C)c3C)CC2)c(=O)c2cc3sccc3n12	1%	-6%	3%	-7%	4%	/	/	/	/	/
O=C1CC(c2cccc(Cl)c2Cl)c2cc3c(cc2N1)OCCO3 (stereo not drawn)	-13%	?	16µM*	-37%	-17%	-11%	?	-3%	-7%	-32%
Cc1ccc(CCNC(=O)c2c[nH]c3ccc(S(=O)(=O)Nc4ccc(C)cc4C)cc3c2=O)cc1	-15%	?	?	-30%	-1%	/	/	/	/	/
Cc1ccc(C(=O)c2oc3ccccc3c2NC(=O)c2nc(S(C)(=O)=O)ncc2Cl)cc1F	1%	-7%	7.6µM*	7%	?	-9%	-16%	-2%	22µM*	13µM*
C[C@]12CC[C@H](O)CC1=CC[C@@H]1[C@H]2CC[C@]2(C)C(c3cccnc3)=CC[C@H]12	/	1%[25.2 µM]	/	-11%[25.1 µM]	/	/	/	/	/	/
CCOC(=O)c1c(S(=O)(=O)N2CCCC(C(=O)N3CCN(c4cccc(C)c4C)CC3)C2)c(C)n(C)c1C (stereo not drawn)	-2%	?	17µM*	-22%	-21%	?	?	4%	-8%	-23%
CCOC(=O)[C@@H](N)CCC(=O)N[C@@H](CSCc1ccccc1)C(=O)N[C@@H](C(=O)OCC)c1ccccc1	/	-22%	/	-18%	/	/	/	/	/	/
CCCCN1C(=O)C(O)(CC(=O)c2ccc(C)cc2C)c2cc(Br)ccc21 (stereo not drawn)	?	?	?	-29%	?	/	/	/	/	/
COc1ccc(Cn2c(SCC(N)=O)nc3c(sc4ccccc43)c2=O)cc1	-6%	10%	12µM*	8%	?	-6%	-2%	10%	27µM*	?
O=C(CCS(=O)(=O)c1ccccc1)N(Cc1cccnc1)c1nc2ccc(Cl)cc2s1	0%	0%	?	2%	?	/	/	/	/	/
O=C(CSc1c2c(nc3ccc(Cl)cc13)CCCC2)N1CCN(c2cccc(Cl)c2)CC1	-19%	?	20µM*	-52%	-12%	-8%	-1%	0%	17%	?
CCOc1ccccc1CNC(=O)c1cccn1-c1nnc(N2CCCCC2)s1	-13%	-24%	?	-9%	-9%	/	/	/	/	/
O=C(Cn1cc(C(=O)C2CCCCC2)c2ccccc21)Nc1ccccc1Cl	-9%	?	9.5µM*	-34%	-22%	-5%	8%	-9%	-10%	?
